Drawing on PubChem BioAssay AID488856 (Sanford-Burnham Center for Chemical Genomics, 2010), this text covers inhibition for 42 compounds.

As a reminder, the inhibition is the relative decrease from the control value, in per cent.

The campaign covered roughly 1,400 compounds. About 50 (4%) were called active.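 The calls were made as follows: active = mean inhibition across replicates above about 26% (limit read from the data); inactive = the rest.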 The list is a sample of the results.

Chain of Caspase-3 (Homo sapiens) (P42574 whole entry, looked up): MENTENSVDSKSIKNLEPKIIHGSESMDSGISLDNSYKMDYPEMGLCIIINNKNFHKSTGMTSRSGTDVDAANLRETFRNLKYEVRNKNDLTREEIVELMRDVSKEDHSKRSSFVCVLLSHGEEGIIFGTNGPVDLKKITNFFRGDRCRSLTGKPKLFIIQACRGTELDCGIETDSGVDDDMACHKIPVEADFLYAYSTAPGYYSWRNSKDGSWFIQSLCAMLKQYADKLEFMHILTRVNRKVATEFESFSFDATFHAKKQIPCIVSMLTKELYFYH

The assay addresses Caspase-3 (Homo sapiens) (UniProt P42574). Nature of the assay: CASP3 blockers, validation, counterassay for UBE2N polyubiquitination inhibitor project, biochemical, one-dose (AID 488856).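 Also: plate controls were DMSO with caspase-3 for no effect and DMSO wells lacking enzyme for full effect.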 The note with it: Recombinant caspase-3, Caspase-Glo 3/7 luminescence, 60 min; at 20 µM; hits give high values.
As for `CCOc1ccc2nc(N(CCCN(C)C)C(=O)c3ccc(C(=O)c4ccccc4)cc3)sc2c1`, the inhibition is 3.4% (inactive).

In the case of `CCCCCCCCCCOC(=O)Cn1c(COc2cccc(OC)c2)[n+](C)c2ccccc21`, the inhibition is 3.3% (inactive).

`Cc1ccc(-c2noc(CCC(=O)Nc3ccccc3N3CCN(C)CC3)n2)cc1`: the inhibition is -3.5% (inactive).

With `O=S(=O)(c1ccc(NC(=S)NN=C(C2CC2)C2CC2)cc1)N1CCOCC1`, the inhibition is 3.2% (inactive).

On to `Cc1cc(C)c(NC(=O)C[N+](C)(C)CC(O)COc2cccc3ccccc23)c(C)c1` (configuration not stated), for which the inhibition was -2.3% (inactive).

On to `Cn1c(C(=O)NCCCN2CCN(c3cccc(Cl)c3)CC2)cc2c(=O)n(C)c3ccccc3c21`, for which the inhibition was 1.8% (inactive).

Turning to `NC(=O)NC(CC(=O)NNC(=O)c1ccccn1)c1ccc(Cl)cc1` (configuration not stated), the inhibition is -0.9% (inactive).

Take `O=c1cc(CO)oc(C(Nc2cccc(C(F)(F)F)c2)c2ccccn2)c1O` (configuration not stated): the inhibition is -1.4% (inactive).

As for `COc1ccnc2c1c(=O)n(Cc1cccc(F)c1)c(=O)n2C`, the inhibition was -0.3% (inactive).

Regarding `c1ccc(C[C@H]2CNCCN2CCC23CC4CC(CC(C4)C2)C3)cc1`, the inhibition is -0.9% (inactive).

Take `Cc1cccc(-n2cnc(C(=O)NNC(=S)Nc3ccccc3)c2)n1`: the inhibition was 0% (inactive).

As to `CN(C)CC(O)COc1ccc(C(C)(C)c2ccc(OCC(O)CN(C)C)cc2)cc1` (configuration not stated), the inhibition was 3.6% (inactive).

As to `CCCCN(CCCC)CCC(O)c1cc2c(Cl)cc(Cl)cc2c2cc(C(F)(F)F)ccc12` (configuration not stated), the inhibition was 3.4% (inactive).

Regarding `CC[C@@H](C)[C@@H]1CN([C@@H](C)CN2CCC[C@H]2CN2C(N)=NC[C@H]2C(C)C)C(=N)N1CCc1ccc(Cl)c(Cl)c1`, the inhibition is 2.5% (inactive).

In the case of `COc1ccc(N(C(=O)c2snc(C(N)=O)c2N)C(C(=O)NC2CCCC2)c2ccco2)cc1OC` (configuration not stated), the inhibition was -0.3% (inactive).

On to `COc1ccc(-c2nnc3ccc(SCc4ccccc4)nn23)cc1`, for which the inhibition is -6.5% (inactive).

For the compound `CSCCC(NC(=O)c1ccc(Cl)cc1Cl)C(=O)NNC(=O)c1csc(N2CCOCC2)n1` (configuration not stated), the inhibition was 1.1% (inactive).

Turning to `COc1cccc(N(C(=O)c2snc(C(N)=O)c2N)C(C(=O)NCC2CCCO2)c2c[nH]c3ccccc23)c1` (configuration not stated), the inhibition was -8.9% (inactive).

In the case of `C#CCOCCOCCOCCNc1nc(N2CCN(C(=O)CCCCCCCCCCNC(=O)Cn3cc(CCCCCN)nn3)CC2)nc(N2CCN(C(=O)CCCCCCCCCCNC(=O)[C@H](CO)n3cc(CCCSC)nn3)CC2)n1`, the inhibition was 3% (inactive).

In the case of `C#CCOCCOCCOCCNc1nc(N2CCN(C(=O)C([C@@H](C)CC)n3cc(C(N)COC(=O)C(F)(F)F)nn3)CC2)nc(N2CCN(C(=O)[C@H](CCCCN)n3cc(C(N)CC(C)C)nn3)CC2)n1` (some centres not stated), the inhibition was -1% (inactive).

For the compound `OCCNc1nc(Nc2ccc(Cl)c(Cl)c2)nc2ccccc12`, the inhibition is -0.1% (inactive).

Regarding `O=C(CCCCCn1c(=O)[nH]c2ccccc2c1=O)NCCc1c[nH]c2ccccc12`, the inhibition was -2% (inactive).

Turning to `C#CCOCCOCCOCCNc1nc(N2CCN(C(=O)C([C@@H](C)O)n3cc([C@@H](N)CCCCN)nn3)CC2)nc(N2CCN(C(=O)[C@H](CCCCN)n3cc(CN)nn3)CC2)n1` (some centres not stated), the inhibition was 1.6% (inactive).

As for `Cc1ccc(C(C(=O)NCC2CCCO2)N(C(=O)c2snc(C(N)=O)c2N)c2ccc(C(C)C)cc2)o1` (configuration not stated), the inhibition is -0.8% (inactive).

Consider `CC1CN(C(=O)CCC(=O)NCCCN2CCC(Cc3ccccc3)CC2)c2cc(Cl)ccc2O1` (configuration not stated), for which the inhibition was 0.6% (inactive).

For `CC1CC(C)(C)n2c(O)c(N=NC(N)=S)c3cccc1c32` (configuration not stated), the inhibition is -2.8% (inactive).

Take `Cc1ncc(CO)c(/C=N/NC(=O)c2cccc(S(=O)(=O)N3CCCC3)c2)c1O`: the inhibition is -0.5% (inactive).

Regarding `COc1ccc(/C=N\NC(=O)c2sc(N)nc2C)cc1OC`, the inhibition was 23% (inactive).

Consider `CCOCCCNC(=O)c1cn(CC(C)C)c(=O)c2c1c1ccccc1n2C`, for which the inhibition is -2.3% (inactive).

Turning to `COc1cccc2sc3cc(NCC[C@@H]4CCCN4C)ccc3c(=O)c12`, the inhibition was 63.1% (active).

In the case of `COc1ccc(C(CNC(=O)c2cccc(NS(=O)(=O)c3ccc(C)c(F)c3)c2)N2CCCC2)cc1` (configuration not stated), the inhibition is 0.9% (inactive).

Take `COc1ccc(C(CNC(=O)c2ccc(S(=O)(=O)Nc3ccccc3F)cc2)N(C)C)cc1` (configuration not stated): the inhibition was 2.2% (inactive).

With `C#CCOCCOCCOCCNc1nc(N2CCN(C(=O)CCCCCCCCCCNC(=O)[C@H]([C@@H](C)CC)n3cc(CCCCN=C(N)N)nn3)CC2)nc(N2CCN(C(=O)CCCCCCCCCCNC(=O)[C@H](CO)n3cc(CCCSC)nn3)CC2)n1`, the inhibition is -0.7% (inactive).

Regarding `CCCOc1ccc(Cl)cc1Nc1nc(NCCO)nc(N2CCCC2)n1`, the inhibition was 6.6% (inactive).

With `NC[C@H](Cc1ccccc1)NCCc1cc(C(F)(F)F)cc(C(F)(F)F)c1`, the inhibition was -2.6% (inactive).

`CCOC(=O)c1ccc(NC(=O)c2nc[nH]c2C(=O)NCc2ccccc2)cc1`: the inhibition is 1.9% (inactive).

In the case of `CCOC(=O)c1cccc(NS(=O)(=O)c2c(C(=O)N3CCCCCC3)c(C)n(C)c2C)c1`, the inhibition is -2.7% (inactive).

`C[C@@H](CN1CCC[C@H]1CN1C(N)=NC[C@@H]1Cc1ccccc1)N1C[C@@H](Cc2ccccc2)N(CCCC2CCCC2)C1=N`: the inhibition is 1.4% (inactive).

In the case of `O=C(COC(=O)Cn1cnc2ccccc2c1=O)NCc1ccccc1Cl`, the inhibition was -0.6% (inactive).

Consider `CCC(C(=O)NC1CCCC1)N(C(=O)c1snc(C(N)=O)c1N)c1ccc2c(c1)OCCO2` (configuration not stated), for which the inhibition is 1.4% (inactive).

On to `CN(C)CCCN(C(=O)c1ccc(S(=O)(=O)N2CCCCCC2)cc1)c1nc2cc3c(cc2s1)OCCO3`, for which the inhibition was 1.4% (inactive).

For the compound `COc1ccccc1-c1sc2ccccc2c1-c1ccc(C(C)=O)cc1`, the inhibition was 12.1% (inactive).
